Values joined by “and” are separate entries in the source; they are usually repeats but may differ in a detail not shown here. Equal entries are not always repeated. Records with an inconclusive call do not appear. Active and inactive are the calls of the source. Unless noted, calls come from the whole dose curve; as a rule, active = well fitted curve in the direction sought with a large enough effect in the repeat runs; inconclusive = weak or mixed curves; inactive = no such curve, though single readings can be large; an effect the other way counts as inactive or inconclusive.
Columns and labels:
[1] = qHTS assay for small molecules that induce genotoxicity in human embryonic kidney cells expressing luciferase-tagged ATAD5 (AID 651632); note: nearly all actives have a fitted effect of over 15% in size; note: potency is the fitted concentration of half-maximal effect
In short: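 DMSO vehicle served as the control. HEK293T reporter cells, 16 hr at 37C, then 30 min Amplite at room temperature; ATAD5 induction is measured as luciferase activity.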

[2] = qHTS assay for small molecule agonists of the p53 signaling pathway - cell viability (AID 651633; calls by dose curve; note: nearly all actives have a fitted effect of over 30% in size; note: potency is the fitted concentration of half-maximal effect)
In short: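 Viability counter-read: CellTiter-Glo luminescence (30 min, room temperature) in the same p53RE-bla plates. These plates had been exposed to compounds for 16 h at 37 C.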

[3] = qHTS assay for small molecules that induce genotoxicity in human embryonic kidney cells expressing luciferase-tagged ATAD5 - cell viability (AID 651634; calls by dose curve; note: nearly all actives have a fitted effect of over 25% in size; note: potency is the fitted concentration of half-maximal effect)
In short: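 Here HEK293T cells with the ATAD5 luciferase reporter are incubated with test compounds for 15.5 hr, and cytotoxicity is then gauged by measuring protease activity in live cells using fluorescence.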

[4] = qHTS assay for small molecule disruptors of the mitochondrial membrane potential - cell viability (AID 720634; calls by dose curve;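 note: human HepG2 liver cancer cells; nearly all actives have a fitted effect of over 20% in size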)
In short: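 Viability of HepG2 cells is scored from ATP content by luminescence; cells are exposed to compound for 1 hr at 37 C and 5% CO2, then dosed with m-MPI dye before the CellTiter-Glo reagent.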

[5] = qHTS assay to test for compound auto fluorescence at 590 nm (red) in HepG2 cells (AID 720674)
In short: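 Red autofluorescence (Ex/Em 540/590 nm, Rose Bengal sodium equivalents) was measured in HepG2 cells, 2,000 per well in MEM plus 10% FBS, plated overnight at 37 C. Readings were taken 1 hr after adding 23 nL compound or DMSO, at 37 C and 5% CO2.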

[6] = qHTS assay to test for compound auto fluorescence at 535 nm (green) in HepG2 cells (AID 720675)
[7] = qHTS assay to test for compound auto fluorescence at 460 nm (blue) in HEK293 cells (AID 720678)
In short: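 Blue-channel (Ex/Em 405/460 nm) intensity measured in HEK293 cultures after overnight compound exposure at 37C; signal expressed relative to triamterene. Cells plated 2,000 per well in 10% dialyzed FBS medium and allowed 4-5 hr to attach.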

[8] = qHTS assay to test for compound auto fluorescence at 590 nm (red) in HEK293 cells (AID 720679)
In short: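 Red-channel autofluorescence (Ex/Em 540/590 nm; Rose Bengal sodium reference) was measured after overnight 37C, 5% CO2 exposure of attached HEK293 cells, 2,000 per well in medium with 10% dialyzed FBS.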

[9] = qHTS assay to test for compound auto fluorescence at 535 nm (green) in HEK293 cells (AID 720680)
[10] = qHTS assay to test for compound auto fluorescence at 460 nm (blue) in HEK293 cell free culture (AID 720681)
In short: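 Blue fluorescence (Ex 405/Em 460 nm, triamterene-equivalent) was read immediately after pin transfer of compound or DMSO into medium (DMEM, 10% FBS) without cells.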

[11] = qHTS assay to test for compound auto fluorescence at 535 nm (green) in HEK293 cell free culture (AID 720682)
In short: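 Read-out: 485/535 nm fluorescence intensity, calibrated against fluorescein. Medium only (DMEM + 10% FBS, no cells); test compound or DMSO vehicle added by pintool before plate reading.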

[12] = qHTS assay to test for compound auto fluorescence at 590 nm (red) in HEK293 cell free culture (AID 720683)
In short: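 Red-channel autofluorescence of compounds in culture medium (DMEM, 10% FBS), no cells, measured at 540/590 nm. Rose Bengal sodium is the reference fluorophore for equivalence.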

[13] = qHTS assay to test for compound auto fluorescence at 590 nm (red) in HepG2 cell free culture (AID 720684)
In short: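 No cells present: MEM + 10% FBS only. Compound pinned in, red label read (540/590 nm). Activity = fluorescence equivalent to Rose Bengal sodium.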

[14] = qHTS assay to test for compound auto fluorescence at 460 nm (blue) in HepG2 cell free culture (AID 720685)
In short: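 Cell-free plates of MEM plus 10% FBS received 23 nL compound or DMSO vehicle; blue-channel (405/460 nm) intensity scored against triamterene as reference fluorophore.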

[15] = qHTS assay to test for compound auto fluorescence at 535 nm (green) in HepG2 cell free culture (AID 720686)
[16] = qHTS assay to test for compound auto fluorescence at 460 nm (blue) in HepG2 cells (AID 720687)
In short: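 Blue-channel autofluorescence (Ex/Em 405/460 nm, triamterene-equivalent) was measured after 1 hr compound exposure at 37 C, 5% CO2. Cells were HepG2, plated overnight at 37 C in MEM plus 10% FBS.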

[17] = molecular target: Glucocorticoid receptor (Homo sapiens) (UniProt P04150); assay: qHTS assay to identify small molecule agonists of the glucocorticoid receptor (GR) signaling pathway (AID 720691; active = well fitted activation curve with a large enough effect in the signal ratio in the repeat runs, not every such curve was filed as active; the % refers to the signal ratio; note: potency is the fitted concentration of half-maximal effect); conditions: GR-bla HeLa, beta-lactamase reporter ratio, 18 h; activation: at 62.4 µM (top of the series)
Chain of Glucocorticoid receptor (Homo sapiens) (P04150 whole entry, looked up): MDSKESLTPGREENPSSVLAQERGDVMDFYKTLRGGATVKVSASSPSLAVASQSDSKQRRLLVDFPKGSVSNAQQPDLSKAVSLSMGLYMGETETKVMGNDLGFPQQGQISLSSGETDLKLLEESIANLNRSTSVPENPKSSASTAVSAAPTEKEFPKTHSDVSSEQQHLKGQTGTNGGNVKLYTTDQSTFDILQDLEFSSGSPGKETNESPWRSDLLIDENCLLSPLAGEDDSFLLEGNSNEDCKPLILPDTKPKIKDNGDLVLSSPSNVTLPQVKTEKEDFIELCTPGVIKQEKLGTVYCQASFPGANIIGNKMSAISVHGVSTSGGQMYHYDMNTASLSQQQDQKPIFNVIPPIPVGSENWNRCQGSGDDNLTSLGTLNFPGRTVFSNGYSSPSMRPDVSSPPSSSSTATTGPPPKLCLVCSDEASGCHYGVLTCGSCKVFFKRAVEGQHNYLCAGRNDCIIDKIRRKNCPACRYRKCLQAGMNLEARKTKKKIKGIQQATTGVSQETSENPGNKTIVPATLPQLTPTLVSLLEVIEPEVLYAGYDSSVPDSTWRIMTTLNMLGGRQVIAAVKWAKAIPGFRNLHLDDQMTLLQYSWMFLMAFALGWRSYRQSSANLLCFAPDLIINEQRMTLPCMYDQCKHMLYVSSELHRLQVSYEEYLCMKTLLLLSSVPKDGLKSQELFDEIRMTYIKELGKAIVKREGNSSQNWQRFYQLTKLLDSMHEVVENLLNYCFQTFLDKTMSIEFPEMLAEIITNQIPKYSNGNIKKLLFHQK
In short: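 Compounds in DMSO, alongside positive controls, were added to GR-bla HeLa reporter cells and incubated 18 h at 37 C; GRE-driven beta-lactamase was detected by fluorescence after 2 h with FRET substrate at room temperature.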

[18] = qHTS assay for small molecule disruptors of the mitochondrial membrane potential (AID 720635); note: potency is the fitted concentration of half-maximal effect
In short: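 Mitochondrial membrane potential tracked with Mito-MPS dye, red aggregates (ex 540/em 590 nm) against green monomers (ex 490/em 535 nm). Compound treatment 1 hr at 37C, dye 30 min in HepG2.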

[19] = molecular target: Glucocorticoid receptor (Homo sapiens) (UniProt P04150); assay: qHTS assay to identify small molecule antagonists of the glucocorticoid receptor (GR) signaling pathway (AID 720692; active = well fitted inhibition curve with a large enough effect in the signal ratio in the repeat runs, not every such curve was filed as active; the % refers to the signal ratio)
In short: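 In a 1536-well cell format, compounds were added 4 h after seeding GR-bla HeLa cells, together with dexamethasone at 5 nM final; reporter activity was measured by FRET-substrate fluorescence following 18 h at 37 C.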
% is set by controls: 0 for no effect and ±100 for the full control effect.

O=C(c1ccc(F)cc1)C1CCN(CCn2c(=O)[nH]c3ccccc3c2=O)CC1
inactive: Potency [1] | Potency [2] | Potency [3] | Potency [4] | Potency [5] | Potency [6] | Potency [7] | Potency [8] | outcome [9] | Potency [10] | outcome [11] | Potency [12] | Potency [13] | Potency [14] | Potency [15] | Potency [16] | Potency [17]

COc1ccc(CN2CCN(C(c3ccc(F)cc3)c3ccc(F)cc3)CC2)c(OC)c1OC
active: Potency [2] 26.6 µM | Potency [3] 21.1 µM | Potency [17] 4.77 µM
inactive: Potency [1] | Potency [4] | Potency [5] | Potency [6] | Potency [7] | Potency [8] | outcome [9] | Potency [10] | outcome [11] | Potency [12] | Potency [13] | Potency [14] | Potency [15] | Potency [16]

CCOC(=O)O[C@H](C)OC(=O)c1ccc2c(c1)cc(C(=O)NC1CCN(C(C)C)CC1)n2Cc1cc(-c2ccc(Cl)s2)on1
active: Potency [2] 25.5 µM | Potency [3] 57.1 µM | Potency [18] 64.1 µM
inactive: Potency [1] | Potency [5] | Potency [7] | Potency [8] | outcome [9] | Potency [10] | outcome [11] | Potency [12] | Potency [13] | Potency [14] | Potency [15]

OC1(c2ccc(Cl)c(C(F)(F)F)c2)CCN(CCCC(c2ccc(F)cc2)c2ccc(F)cc2)CC1
inactive: Potency [1] | Potency [5] | Potency [6] | Potency [7] | outcome [9] | Potency [10] | outcome [11] | Potency [12] | Potency [13] | Potency [14] | Potency [15] | Potency [16]
active: Potency [2] 9.44 µM | Potency [3] 23.7 µM

OCc1c[nH]c2ccccc12
active: Potency [18] 24.3 µM
inactive: Potency [1] | Potency [2] | Potency [3] | Potency [5] | Potency [6] | Potency [7] | Potency [8] | outcome [9] | Potency [10] | outcome [11] | Potency [12] | Potency [13] | Potency [14] | Potency [16]

CCCCCCCC[P+](CCCCCCCC)(CCCCCCCC)CCCCCCCC
inactive: Potency [1] | Potency [5] | Potency [7] | Potency [8] | outcome [9] | Potency [10] | outcome [11] | Potency [12] | Potency [13] | Potency [14] | Potency [16]
active: Potency [2] 12.1 µM | Potency [3] 13.6 µM | Potency [18] 0.0963 µM

CC(C)C(C)(C)C(C)(C)C(C)(C)S
inactive: Potency [1] | Potency [2] | Potency [3] | Potency [5] | Potency [6] | Potency [7] | Potency [8] | outcome [9] | Potency [10] | outcome [11] | Potency [12] | Potency [13] | Potency [14] | Potency [15] | Potency [16]

C=CC(=O)OCCn1c(=O)n(CCOC(=O)C=C)c(=O)n(CCOC(=O)C=C)c1=O
active: Potency [1] 5.45 µM | Potency [2] 27.3 µM | Potency [3] 27.3 µM
inactive: Potency [4] | Potency [5] | Potency [7] | Potency [8] | outcome [9] | Potency [10] | outcome [11] | Potency [12] | Potency [13] | Potency [14] | Potency [15] | Potency [16]

CCCN(CCC)C(=O)C(CCC(=O)OCCCN1CCN(CCOC(=O)Cc2c(C)n(C(=O)c3ccc(Cl)cc3)c3ccc(OC)cc23)CC1)NC(=O)c1ccccc1 (stereo unspecified)
inactive: Potency [1] | Potency [2] | Potency [4] | Potency [5] | Potency [6] | Potency [7] | Potency [8] | outcome [9] | Potency [10] | outcome [11] | Potency [12] | Potency [13] | Potency [14] | Potency [15]
active: Potency [3] 26.6 µM

CCCCCCCCCCC=O
inactive: Potency [1] | Potency [2] | Potency [3] | Potency [18] | Potency [5] | Potency [6] | Potency [7] | Potency [8] | outcome [9] | Potency [10] | outcome [11] | Potency [12] | Potency [13] | Potency [14] | Potency [15] | Potency [16] | Potency [17] | Potency [19]

Cc1onc(-c2ccccc2Cl)c1C(=O)N[C@@H]1C(=O)N2[C@@H]1SC(C)(C)[C@@H]2C(=O)O
inactive: Potency [1] | Potency [2] | Potency [3] | Potency [4] | fluorescence, relative to Rose Bengal [5] -0.424% [at 18.6 µM] | fluorescence, % of fluorescein control [6] -0.13% [at 18.6 µM] | fluorescence, % of triamterene [7] -0.0411% [at 18.6 µM] | fluorescence, % of fluorescent control [8] 0.844% [at 18.6 µM] | fluorescence, % of fluorescein [9] 0.0884% [at 18.6 µM] | fluorescence, % of fluorescent control [10] 0.0563% [at 18.6 µM] | activity change [11] 0.0013% [at 18.6 µM] | fluorescence, % of fluorescent control [12] 0.401% [at 18.6 µM] | fluorescence, % of Rose Bengal [13] -0.203% [at 18.6 µM] | fluorescence, % of fluorescent control [14] 0.0226% [at 18.6 µM] | fluorescence, % of fluorescent control [16] 0.0164% [at 18.6 µM] | Potency [17]

CCCCN(CCCC)c1ccc(C(=O)c2ccccc2C(=O)O)c(O)c1
active: Potency [2] 17.4 µM
inactive: Potency [1] | Potency [3] | Potency [4] | Potency [5] | Potency [6] | Potency [7] | Potency [8] | outcome [9] | Potency [10] | outcome [11] | Potency [12] | Potency [13] | Potency [14] | Potency [15] | Potency [16]

CCCCCCCCCCCC[N+](C)(C)CCCCCCCCCCCC
inactive: Potency [1] | Potency [5] | Potency [6] | Potency [7] | Potency [8] | outcome [9] | Potency [10] | outcome [11] | Potency [12] | Potency [13] | Potency [14] | Potency [15]
active: Potency [2] 54.5 µM | Potency [3] 68.6 µM | Potency [18] 19.3 µM

CC(C)(C)CC(C)(C)c1ccc(OCCOCC[N+](C)(C)Cc2ccccc2)cc1
active: Potency [2] 29.8 µM and 61.1 µM | Potency [3] 29.8 µM and 68.5 µM | Potency [18] 11.9 µM and 21.7 µM
inactive: Potency [1] | Potency [5] | Potency [7] | Potency [8] | outcome [9] | Potency [10] | outcome [11] | Potency [12] | Potency [13] | Potency [14] | Potency [15] | Potency [16]

From PubChem BioAssay (Tox21)
